In PubChem BioAssay (NCATS):
Results filed as inconclusive are left out. The source made the active and inactive calls. The call rests on the fitted dose curve; in most records, active means well fitted activation curve with a large enough effect in the main read-out, with a control signal flat (not every such curve was filed as active); inconclusive means small, poorly fitted or top-dose-only effect, or effect the other way, or a change in a side signal; inactive means flat fitted curve, though single readings scatter.

biological target: 3',5'-cyclic-AMP phosphodiesterase 4B (Homo sapiens) (UniProt Q07343); experiment: qHTS Assay for Inhibitors of PDE-IV (AID 607); conditions: HEK293 ACTOne CNG channel cells, membrane potential fluorescence; series mostly up to 22.9 µM; activation (PDE inhibition): at the top concentration; further: % of control where 0% means no effect
How it was run: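 HEK293 ACTOne cells with CNG channel (1000/well), endogenous PDE4; membrane potential dye, compounds up to 22.9 uM final. Fluorescence Ex 535/Em 590; RO 20-1724 (100 uM final) as reference.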

Sequence of 3',5'-cyclic-AMP phosphodiesterase 4B (Homo sapiens) (Q07343 whole entry, looked up): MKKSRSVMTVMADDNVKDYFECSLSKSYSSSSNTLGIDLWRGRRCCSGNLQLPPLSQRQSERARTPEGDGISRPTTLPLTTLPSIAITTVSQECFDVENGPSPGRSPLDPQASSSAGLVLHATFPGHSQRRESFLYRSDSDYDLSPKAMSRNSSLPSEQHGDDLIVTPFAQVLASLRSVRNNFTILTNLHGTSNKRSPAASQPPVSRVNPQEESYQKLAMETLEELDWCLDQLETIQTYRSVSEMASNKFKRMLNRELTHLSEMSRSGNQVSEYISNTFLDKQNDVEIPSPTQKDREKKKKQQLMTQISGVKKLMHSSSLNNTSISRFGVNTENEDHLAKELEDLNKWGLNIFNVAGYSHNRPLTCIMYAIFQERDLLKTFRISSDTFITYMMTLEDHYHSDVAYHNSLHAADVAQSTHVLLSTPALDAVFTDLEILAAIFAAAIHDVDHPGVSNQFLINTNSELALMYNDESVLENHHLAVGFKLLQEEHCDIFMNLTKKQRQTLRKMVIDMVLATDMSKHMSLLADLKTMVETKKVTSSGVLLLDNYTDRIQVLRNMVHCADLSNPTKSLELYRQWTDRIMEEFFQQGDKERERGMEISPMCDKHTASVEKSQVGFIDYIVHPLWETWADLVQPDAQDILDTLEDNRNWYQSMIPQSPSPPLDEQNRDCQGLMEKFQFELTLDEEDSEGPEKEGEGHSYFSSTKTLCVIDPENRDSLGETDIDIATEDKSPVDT

Q: How did the “activation (PDE inhibition)” value turn out when `O=C(O)/C(=C/c1c(C(=O)O)[nH]c2cc(Cl)cc(Cl)c12)c1ccccc1` was run?
A: 21% (inactive)

Q: Which “activation (PDE inhibition)” value does the source give for `N#C/C(=C\c1ccc(O)c(O)c1)C(=O)NCCCNC(=O)/C(C#N)=C/c1ccc(O)c(O)c1` here?
A: -4.77% (inactive)

Q: `NC(N)=NC(N)=Nc1ccccc1` was tested. Which Potency did it give?
A: inactive

Q: Which Potency does the source give for `CCn1c(=O)[nH]c2cc(Cl)c(Cl)cc21` here?
A: inactive

Q: Which Potency does the source give for `COc1ccc(-c2ccc(N)[n+](CCCC(=O)O)n2)cc1` here?
A: inactive

Q: How did the “activation (PDE inhibition)” value turn out when `O=C(O)c1cccnc1C(=O)O` was run?
A: -8.22% (inactive)

Q: Which Potency does the source give for `C=C1C(=O)O[C@@H]2[C@H]3O[C@]3(C)CCC=C(C)CC[C@@H]12` here?
A: inactive

Q: For `COc1ccc(C(=O)NCc2cccnc2)cc1C(=O)NCc1cccnc1`, which Potency is on record?
A: inactive

Q: `CCCCCCN(CCCCCC)C(=O)Cc1c(-c2ccc(F)cc2)[nH]c2ccccc12` was tested. Which “activation (PDE inhibition)” value did it give?
A: 19.3% (inactive)

Q: With `NCCCNCCCCNCCCN` as the molecule, how does the Potency read?
A: inactive

Q: For `O=c1[nH]c2ccccc2c2ccccc12`, which “activation (PDE inhibition)” value is on record?
A: 4.32% (inactive)

Q: Which “activation (PDE inhibition)” value does the source give for `Nc1ncnc2c1ncn2C1CCCC1` here?
A: 5.77% (inactive)

Q: Which “activation (PDE inhibition)” value does the source give for `O=c1[nH]c2cc(Cl)ccc2c(O)c1-c1ccc(Oc2ccccc2)cc1` here?
A: 2.79% (inactive)

Q: `O=C(O)C1=CCCN(CCON=C(c2ccccc2)c2ccccc2)C1` was tested. Which “activation (PDE inhibition)” value did it give?
A: -25.3% (inactive)
